In PubChem BioAssay (NCI):
Several values for one entry are separate records, joined by “and”; a condition that tells them apart may be missing. Identical values can stand only once. Compounds without any hit were thinned out: in the full panel of roughly 83,000, 20% have a hit.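 Compound tested at a single concentration for 48 hours in 96-well plates; a percent growth value below 10 was scored as active.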 Activity calls are given as the source filed them.

tested on: SK-MEL-28 melanoma; assay: NCI-60 one-dose screen, 48 h (100 = growth as untreated, 0 = no growth, -100 = all killed); details: 10 µM
Protocol: Growth inhibition of the SK-MEL-28 human tumor cell line is measured as a screen for anti-cancer activity. Cells are grown in 96 well plates and exposed to the test compound for 48 hours. Compounds are tested at a single concentration, which is 10^-5 M for most compounds. The reported endpoint is percent growth (GI% or GIPRCNT), where numbers from 0 - 100% represent growth inhibition, and numbers from -100% - 0 represent cell death. For example, a value of 40 represents 60% growth inhibition. A value of 0 means no net growth occurred over the course of the experiment. A value of -40 indicates 40% of cells at the beginning of the experiment died by the end of the experiment. A value of -100 means all cells are dead at the end of the experiment.
NCI-60 Human Tumor Cell Lines Screen was performed using the standard one-dose NCI protocol, which is described in more detail at https://dtp.cancer.gov/discovery_development/nci-60/default.htm.
Compounds with GIPRCNT values below 10 were considered active. Activity score was based on GIPRCNT using the following formula: […]
Score is 0 for GIPRCNT values of 100 or above, 50 for GIPRCNT values of 0, and 100 for GIPRCNT values of -100.

SMILES | growth
COc1ccc(-c2cscc2N)cc1 | 96.4% (inactive)
O=C(Nc1cccc(Br)c1)Oc1cccc2cccnc12 | 105% (inactive)
O=C(O)c1c(Cl)c(Cl)c(Cl)c(Cl)c1-c1c2cc(I)c(=O)c(I)c-2oc2c(I)c(O)c(I)cc12 | 105% (inactive) and 327% (inactive) and 108% (inactive)

same assay, conditions: 10 µM unless noted

SMILES | growth
Cc1ccc2nc(-[n+]3cc4ccccc4cc3C)ccc2c1 | 43.1% (inactive)
CN(C)c1ccc(C(=C2C=CC(=[N+](C)C)C=C2)c2ccc(N(C)C)cc2)cc1 (tested in a mixture with another compound) | -87% (active)
Cc1ccc2c(ccc3c[n+]4c5ccccc5ccc4n32)c1 | -28.1% (active)
O=C1NC(=O)/C(=C/C=C/c2ccccc2)S1 | 84.6% (inactive)
Nc1ncnc2c1ncn2C1OC(CO)C(O)C1O (stereo not given) | 116% (inactive) and 124% (inactive) and 125% (inactive)
O=C(CC1(O)C(=O)Nc2c(Cl)ccc(Cl)c21)c1ccc(Cl)cc1Cl (stereo not given) | 109% (inactive)
O=C(Nc1cccc(Br)c1)Oc1ccc(Cl)c2cccnc12 | 25% [100 µM] (inactive)
NC(=S)N/N=C\c1nccc2c(C(F)(F)C(F)(F)C(F)(F)F)cccc12 | 25.2% (inactive)
O=[N+]([O-])c1ccc2c(N=Nc3ccc4ccccc4c3O)c(O)cc(S(=O)(=O)O)c2c1 | 98.8% (inactive)
Cc1ccnc(NC(c2ccccc2)c2ccc3cccnc3c2O)c1 (stereo not given) | 47% (inactive)
NC(N)=N/N=C/c1ccc([N+](=O)[O-])o1 | 114% (inactive)
CC(=Nc1ccc(N(C)C)cc1)c1ccccc1 | 65.4% (inactive)
CC(C)c1ccc2nc3ccc(C(=O)NCCN4CCN(c5ccccc5)CC4)cn3c(=O)c2c1 | 69.7% (inactive)
Oc1ccc(/C=N/NC(=S)Nc2ccccc2)nc1 | 43.1% (inactive)
CCCCCCCCCCCCCCCCN(CC)CC | -91% (active)
CCCCCCCCCCCCCCCCOP(=O)([O-])OCC[N+](C)(C)C | 98.3% (inactive)
Oc1c(Br)cc(Cl)cc1C(c1cc(Cl)cc(Br)c1O)C(Cl)(Cl)Cl | 38.1% (inactive)

SMILES | growth
CCCCCCC(C)c1ccccc1O (stereo not given) (tested in a mixture with another compound) | 111% (inactive)
O=C1C2=C(Nc3cc([N+](=O)[O-])ccc3N2)OC1c1c2ccccc2cc2ccccc12 (stereo not given) | 77.5% (inactive)
CCC(c1cccc(O)c1)C(CC)c1cccc(O)c1 (stereo not given) | 63.2% (inactive)
CCCCCC(CCCCC)C(=O)O | 111% (inactive)
C[N+](C)=c1ccc2nc3c(cc(NCCCNc4cc5oc6cc(=[N+](C)C)ccc-6nc5c5ccccc45)c4ccccc43)oc-2c1 | 64.8% (inactive)
CCC(CCCN(CC)CCc1ccccc1)OC(=O)c1cc(OC)c(OC)c(OC)c1 (stereo not given) | 98.5% (inactive)
Nc1ccc(SSc2ccc(N)cc2)cc1 | 114% (inactive)
Cc1cc2nc(CS)[nH]c2cc1C | 89.5% (inactive)
O=C1c2ccccc2C(=O)N1c1ccccc1 | 115% (inactive)
Cn1c2ccccc2c2nnc(N/N=C/c3ccccn3)nc21 | 18.5% (inactive)
CN=C(N)N/N=C(\C)c1ccc2c(c1)Cc1cc(/C(C)=N/NC(N)=NC)ccc1-2 | -64.7% (active)
O=C(Nc1ccccc1)c1cc(Cl)ccc1O | 55.7% (inactive)
NC(=S)N/N=C/c1ccc(Cl)s1 | 108% (inactive)
CNc1ccc(N)cc1 | 140% (inactive)
CCCCCCCCCCCCCCCC[N+](C)(CCO)Cc1cnc[nH]1 (stereo not given) | -43.2% (active)
CNC(=O)N/N=C/c1ccc([N+](=O)[O-])o1 | 111% (inactive)
CN(C)C(=O)SC1=C(c2c(Cl)cccc2Cl)C(=O)c2ccccc21 | -34.1% (active)

same assay, conditions: 100 µM

SMILES | growth
COc1ccc(-c2cscc2N)cc1 | 51.4% (inactive)
O=C(Nc1cccc(Br)c1)Oc1cccc2cccnc12 | 48.2% (inactive)
O=C(O)c1c(Cl)c(Cl)c(Cl)c(Cl)c1-c1c2cc(I)c(=O)c(I)c-2oc2c(I)c(O)c(I)cc12 | -55.7% (active)
